From PubChem BioAssay (NCATS)
Where “and” joins values, the source holds several entries; their conditions need not be identical. Equal entries are not always repeated. Records with an inconclusive call do not appear. Some structures have more than one record in an assay (separate samples or runs), and their calls can disagree. Calls of active or inactive are those of the source. The call rests on the fitted dose curve; in most records, active means well fitted curve in the direction sought with a large enough effect; inconclusive means small, poorly fitted or top-dose-only effect, or another doubt; inactive means no such curve, though single readings can be large; an effect the other way counts as inactive or inconclusive.

Columns and labels:
TAB165 = assay: qHTS profiling for inhibitors of Plasmodium falciparum proliferation (AID 504749); further: nearly all actives have a fitted effect of over 60% in size; further: potency means the concentration at half of the fitted maximal effect; conditions: P. falciparum in erythrocytes, SYBR Green DNA, 72 h; series mostly up to 28.7 µM
In short: (§1)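 Infected RBCs, 0.3% parasitemia/2.5% Hct final; cpd 72 h, 37 C, 5% CO2; lysis buffer with saponin/triton/SYBR Green I, o/n RT dark; FI 485/535; norm. to artemisinin (0.29 uM) and DMSO.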

CRL-7250 = normal cell line; assay: Cytotoxic Profiling of Annotated Libraries Using Quantitative High-Throughput Screening (AID 1296008); conditions: Five cell lines viability, CellTiter-Glo ATP luminescence, 48-72 h; max response: stronger effect = lower value; further: nearly all actives have a fitted effect of over 60% in size; further: potency means the concentration at half of the fitted maximal effect; on max response: on the % scale 0 is the no-effect control and ±100 the full control effect
In short: (§2)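 Cytotoxicity was measured as CellTiter-Glo ATP luminescence, read after 10 min at room temperature. Compound treatment of the cells lasted 48 or 72 hr at 37 degrees Celsius in a qHTS format.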

HEK293 = assay: as above; conditions: Five cell lines viability, CellTiter-Glo ATP luminescence, 48-72 h; max response: stronger effect = lower value
In short: as §2

HaCat [1] = assay: as above; conditions: Five cell lines viability, CellTiter-Glo ATP luminescence, 48-72 h; max response: stronger effect = lower value
In short: as §2

KB-3-1 = assay: as above; conditions: Five cell lines viability, CellTiter-Glo ATP luminescence, 48-72 h; max response: stronger effect = lower value
In short: as §2

NIH3T3 [2] = assay: as above; conditions: Five cell lines viability, CellTiter-Glo ATP luminescence, 48-72 h; max response: stronger effect = lower value
In short: as §2

HACAT [3] = assay: qHTS assay to identify novel small-molecules to repurpose for Merkel cell carcinoma treatment (AID 1296009); conditions: MCC and control cell lines, CellTiter-Glo viability, 72 h; at 44.8 µM (top of the series) unless noted; further: nearly all actives have a fitted effect of over 60% in size; further: potency means the concentration at half of the fitted maximal effect
In short: (§3)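 72 hr, 37 degree celsius; NPC 8-pt / MIPE 11-pt dose response; compound pinned in DMSO; CellTiter-Glo, 10 min RT, luminescence; normalized to no-cell and DMSO controls.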

HEK293T = assay: as above; conditions: MCC and control cell lines, CellTiter-Glo viability, 72 h; at 44.8 µM (top of the series) unless noted
In short: as §3

MCC-13 = assay: as above; conditions: MCC and control cell lines, CellTiter-Glo viability, 72 h; series mostly up to 46 µM
In short: as §3

MCC-26 = assay: as above; conditions: MCC and control cell lines, CellTiter-Glo viability, 72 h; series mostly up to 46 µM
In short: as §3

MKL-1 = assay: as above; conditions: MCC and control cell lines, CellTiter-Glo viability, 72 h; series mostly up to 46 µM
In short: as §3

MKL-2 = assay: as above; conditions: MCC and control cell lines, CellTiter-Glo viability, 72 h; series mostly up to 46 µM
In short: as §3

UISO = assay: as above; conditions: MCC and control cell lines, CellTiter-Glo viability, 72 h; series mostly up to 46 µM
In short: as §3

WaGa = assay: as above; conditions: MCC and control cell lines, CellTiter-Glo viability, 72 h; series mostly up to 46 µM
In short: as §3

C33A = assay: Primary qHTS to identify gynecologic anti-cancer compounds using libraries of approved drugs and bioactive compounds (AID 1345084); conditions: Gynecologic cancer cell panel viability, ATPlite luminescence, 48 h; series mostly up to 57.5 µM; further: on the % scale 0 is the no-effect control and ±100 the full control effect; nearly all actives have a fitted effect of over 55% in size
In short: (§4)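 In this quantitative HTS, cell killing is estimated from loss of ATP-dependent luciferase light. Cells see five compound concentrations over a 48 h exposure.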

CAOV3 = assay: as above; conditions: Gynecologic cancer cell panel viability, ATPlite luminescence, 48 h; series mostly up to 57.5 µM
In short: as §4

CASKI = assay: as above; conditions: Gynecologic cancer cell panel viability, ATPlite luminescence, 48 h; series mostly up to 57.5 µM
In short: as §4

Es-2 = assay: as above; conditions: Gynecologic cancer cell panel viability, ATPlite luminescence, 48 h; series mostly up to 57.5 µM
In short: as §4

NIH3T3 [4] = assay: qHTS assay to identify novel small-molecules to repurpose for Merkel cell carcinoma treatment (AID 1296009); conditions: MCC and control cell lines, CellTiter-Glo viability, 72 h; at 44.8 µM (top of the series) unless noted; further: nearly all actives have a fitted effect of over 60% in size; further: potency means the concentration at half of the fitted maximal effect
In short: as §3

W2 = assay: qHTS profiling for inhibitors of Plasmodium falciparum proliferation (AID 504749); further: nearly all actives have a fitted effect of over 60% in size; further: potency means the concentration at half of the fitted maximal effect; conditions: P. falciparum in erythrocytes, SYBR Green DNA, 72 h; series mostly up to 28.7 µM
In short: as §1

COc1ccc(C(=O)CC(=O)c2ccc(C(C)(C)C)cc2)cc1
inactive and 11.8 µM (active): Potency (UISO)
inactive and 1.05 µM (active): Potency (MKL-1)
inactive: Potency (TAB165) | max response (CRL-7250) -14.9% and 1.38% | max response (HEK293) 1.8% | outcome (HEK293) | max response (HaCat [1]) -14.4% | outcome (HaCat [1]) | max response (KB-3-1) -7.03% and 3.76% | max response (NIH3T3 [2]) -3.73% and 2.63% | outcome (HACAT [3]) | outcome (HEK293T) | Potency (MCC-13) | Potency (MCC-26) | Potency (WaGa) | Potency (C33A) | Potency (CAOV3) | Potency (CASKI) | Potency (Es-2)
active: Potency (MKL-2) 935 nM

COc1cccc(N(C)C(=S)Oc2ccc3c(c2)CCCC3)n1
inactive: outcome (CRL-7250) | max response (HEK293) -19.3% | outcome (HaCat [1]) | max response (KB-3-1) -2.71% and 6.85% | max response (NIH3T3 [2]) 2.09% | outcome (HACAT [3]) | Potency (MCC-13) | Potency (MCC-26) | Potency (MKL-1) | Potency (MKL-2) | Potency (UISO) | Potency (WaGa) | Potency (C33A) | Potency (CAOV3) | Potency (CASKI) | Potency (Es-2)

CCN(CC)CCn1c(=O)c(Cc2ccc(OC)cc2)nc2ccccc21
inactive: max response (CRL-7250) -4.28% | max response (HEK293) -12.9% | max response (HaCat [1]) -7.99% | max response (KB-3-1) -9.16% | outcome (KB-3-1) | outcome (NIH3T3 [2]) | Potency (MCC-13) | Potency (MCC-26) | Potency (MKL-1) | Potency (MKL-2) | outcome (NIH3T3 [4]) | Potency (UISO) | Potency (WaGa)

NC(=O)c1cccc(N)c1
inactive: max response (CRL-7250) -10% | max response (HEK293) -4.67% | max response (HaCat [1]) -6.72% | outcome (KB-3-1) | outcome (NIH3T3 [2]) | Potency (MCC-13) | Potency (MCC-26) | Potency (MKL-1) | Potency (MKL-2) | outcome (NIH3T3 [4]) | Potency (UISO) | Potency (WaGa)

NCCCC(O)(P(=O)(O)O)P(=O)(O)O
inactive: Potency (TAB165) | Potency (W2) | outcome (CRL-7250) | max response (HEK293) -8.5% and -22.9% | max response (HaCat [1]) -6.79% | max response (KB-3-1) 17.7% and -6.17% | max response (NIH3T3 [2]) 0.802% | outcome (NIH3T3 [2]) | Potency (MCC-13) | Potency (MCC-26) | Potency (MKL-1) | Potency (MKL-2) | outcome (NIH3T3 [4]) | Potency (UISO) | Potency (WaGa) | Potency (C33A) | Potency (CAOV3) | Potency (CASKI) | Potency (Es-2)

NC(=O)c1ccc2[nH]ccc2c1
inactive: max response (CRL-7250) -5.07% | max response (HEK293) -1.44% | max response (HaCat [1]) 0.172% | max response (KB-3-1) 5.8% | max response (NIH3T3 [2]) -9.23% | Potency (MCC-13) | Potency (MCC-26) | Potency (MKL-1) | Potency (MKL-2) | Potency (UISO) | Potency (WaGa)

CC1=C(C(=O)O)N2C(=O)[C@@H](NC(=O)C(N)c3ccccc3)[C@H]2SC1 (some centres not stated)
inactive: max response (CRL-7250) -9.32% | max response (HEK293) -2.36% | max response (HaCat [1]) 3% | outcome (KB-3-1) | outcome (NIH3T3 [2]) | Potency (MCC-13) | Potency (MCC-26) | Potency (MKL-1) | Potency (MKL-2) | outcome (NIH3T3 [4]) | Potency (UISO) | Potency (WaGa)

O=C(O)c1cn(C2CC2)c2cc(N3CCNCC3)c(F)cc2c1=O
inactive: max response (CRL-7250) -2.76% and -7.47% | outcome (HEK293) | outcome (HaCat [1]) | max response (KB-3-1) -1.15% | outcome (KB-3-1) | outcome (NIH3T3 [2]) | outcome (HACAT [3]) | outcome (HEK293T) | Potency (MCC-13) | Potency (MCC-26) | Potency (MKL-1) | Potency (MKL-2) | outcome (NIH3T3 [4]) | Potency (UISO) | Potency (WaGa) | Potency (C33A) | Potency (CAOV3) | Potency (CASKI) | Potency (Es-2)
active: Potency (W2) 4550 nM

Nc1nc(N)c2nc(CNc3ccc(C(=O)NC(CCC(=O)O)C(=O)O)cc3)cnc2n1 (configuration not stated)
active: Potency (CRL-7250) 118 nM | Potency (HEK293) 132 nM | Potency (KB-3-1) 33.2 nM | Potency (NIH3T3 [2]) 93.5 nM
inactive: Potency (TAB165) | Potency (W2) | max response (HaCat [1]) 4.29% | Potency (MKL-1) | Potency (MKL-2)

NC(=O)N1c2ccccc2CC(=O)c2ccccc21
inactive: Potency (TAB165) | Potency (W2) | max response (CRL-7250) 1.16% and -4.89% | outcome (HEK293) | outcome (HaCat [1]) | max response (KB-3-1) -10.3% and 3.64% | outcome (NIH3T3 [2]) | outcome (HACAT [3]) | outcome (HEK293T) | Potency (MCC-13) | Potency (MCC-26) | Potency (MKL-1) | outcome (NIH3T3 [4]) | Potency (UISO) | Potency (WaGa) | Potency (C33A) | Potency (CAOV3) | Potency (CASKI) | Potency (Es-2)
6.68 µM (active) and inactive: Potency (MKL-2)

CC(C)(C)NC(=O)[C@H]1CC[C@H]2[C@@H]3CC[C@H]4NC(=O)C=C[C@]4(C)[C@H]3CC[C@]12C
inactive: max response (CRL-7250) -15.1% and -1.46% | max response (HEK293) -5.16% | max response (HaCat [1]) -13.8% and -8.14% | max response (KB-3-1) 9.49% and 2.45% | max response (NIH3T3 [2]) 2.59% | outcome (NIH3T3 [2]) | Potency (MCC-13) | Potency (MKL-1) | Potency (MKL-2) | outcome (NIH3T3 [4]) | Potency (UISO) | Potency (WaGa) | Potency (C33A) | Potency (CAOV3) | Potency (CASKI) | Potency (Es-2)

COc1cc(NS(=O)(=O)c2ccc(N)cc2)nc(OC)n1
inactive: Potency (TAB165) | Potency (W2) | max response (CRL-7250) -1.11% and -2.3% | max response (HEK293) 4.64% and 3.91% | outcome (HaCat [1]) | max response (KB-3-1) 3.08% | outcome (KB-3-1) | max response (NIH3T3 [2]) -5.03% and -1.81% | outcome (HACAT [3]) | Potency (MCC-13) | Potency (MCC-26) | Potency (MKL-1) | Potency (MKL-2) | Potency (UISO) | Potency (WaGa) | Potency (C33A) | Potency (CAOV3) | Potency (CASKI) | Potency (Es-2)
